# Test results taken from the supplement of paper PMC9801561.
# A number with no mark means an inactive call.
# System: Escherichia coli Nissle 1917
# Test: DuctApe activity index of respiration/growth curve (0 no growth to 9 maximum) (index 0-9); higher = more growth / nutrient utilisation, active = 3 or more; extreme values may be limits of the assay
# Details: nutrient role: sole nitrogen source (pyruvate carbon); incubation: 48 h, 37 °C
# 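Further: biolog PM4 phosphorus and sulfur plates, tetrazolium violet dye reduction read in the OmniLog every 15 min, kinetic curves scored by DuctApe, each plate run in triplicate.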
row,SMILES,DuctApe activity index
1,O=C1NC(=O)C(=O)N1 [Parabanic acid],1.33
2,NCC(=O)N[C@@H](CCC(N)=O)C(=O)O,8.67 (active)
3,C[C@H](N)C(=O)N[C@@H](CCC(N)=O)C(=O)O,8 (active)
4,CCCCN [N-Butylamine],0

# Same assay, conditions: nutrient role: sole phosphorus source (pyruvate carbon); incubation: 48 h, 37 °C
row,SMILES,DuctApe activity index
1,Nc1nc2c(ncn2[C@@H]2O[C@H](COP(=O)(O)O)[C@@H](O)[C@H]2O)c(=O)[nH]1 [Guanosine 5`-Monophosphate],8.67 (active)
2,Nc1ccn([C@@H]2O[C@H](COP(=O)(O)O)[C@@H](O)[C@H]2O)c(=O)n1 [Cytidine 5`-Monophosphate],8.67 (active)
3,O=P(O)(O)CP(=O)(O)O [Methylene Diphosphonic acid],0.667
4,O=P(O)(O)OP(=O)(O)O [Pyrophosphate],9 (active)
5,N[C@@H](COP(=O)(O)O)C(=O)O [O-Phospho-L-Serine],8.67 (active)
6,Nc1ncnc2c1ncn2[C@@H]1O[C@H](COP(=O)(O)O)[C@@H](O)[C@H]1O [Adenosine 5`-Monophosphate],8.67 (active)
7,Nc1ncnc2c1ncn2[C@@H]1O[C@H](CO)[C@@H](O)[C@H]1OP(=O)(O)O [Adenosine 2`-Monophosphate],9 (active)
8,O=P(O)(O)O[C@H]1[C@H](OP(=O)(O)O)[C@@H](OP(=O)(O)O)[C@H](OP(=O)(O)O)[C@@H](OP(=O)(O)O)[C@H]1OP(=O)(O)O [Inositol Hexaphosphate],8.67 (active)

# Same assay, conditions: nutrient role: sole sulfur source (pyruvate carbon); incubation: 48 h, 37 °C
row,SMILES,DuctApe activity index
1,CS(=O)(=O)CC[C@H](N)C(=O)O [L-Methionine Sulfone],0
2,O=S(=O)(O)O [Sulfate],7.33 (active)
3,C[C@H](CCC(=O)NCCS(=O)(=O)O)[C@H]1CC[C@H]2[C@@H]3[C@H](O)C[C@@H]4C[C@H](O)CC[C@]4(C)[C@H]3C[C@H](O)[C@]12C [Taurocholic acid],4 (active)
4,CS(=O)(=O)O [Methane Sulfonic acid],6.67 (active)
